Source: PubChem BioAssay (National Center for Advancing Translational Sciences (NCATS))
G9a block: blocks human histone lysine methyltransferase G9a; G9a H3K9 monomethylation, AlphaScreen, 2 h; Potency, µM (top dose mostly 102 µM), usual class: inhibitors; 8.8% of 350,000 active; further: nearly all actives have a fitted effect of over 75% in size
Target sequence (Q96KQ7 913-1193 limits assumed): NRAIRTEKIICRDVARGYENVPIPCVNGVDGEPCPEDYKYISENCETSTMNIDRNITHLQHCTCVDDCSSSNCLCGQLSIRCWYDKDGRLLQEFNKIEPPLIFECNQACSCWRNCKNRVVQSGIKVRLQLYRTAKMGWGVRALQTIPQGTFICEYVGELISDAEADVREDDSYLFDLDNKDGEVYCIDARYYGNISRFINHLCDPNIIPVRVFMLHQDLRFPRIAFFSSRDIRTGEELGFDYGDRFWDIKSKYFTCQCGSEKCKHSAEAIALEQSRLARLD
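AlphaScreen detection with an anti-monomethyl H3K9 antibody quantified product after a 2 h room-temperature reaction containing 500 nM biotinylated H3K9 peptide, 20 µM SAM and 20 nM enzyme, which had been preincubated 15 min with compound.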
HP1b binding inh: blocks HP1-beta chromodomain binding to methylated histone tails; P83916; AlphaScreen HP1-beta / biotin-H3K9me3 peptide binding; Potency, µM (highest dose often 114 µM), most hits filed as inhibitors; 0.56% of 390,000 active; AID 540317; further: nearly all actives have a fitted effect of over 70% in size
Target sequence (P83916 whole entry, looked up): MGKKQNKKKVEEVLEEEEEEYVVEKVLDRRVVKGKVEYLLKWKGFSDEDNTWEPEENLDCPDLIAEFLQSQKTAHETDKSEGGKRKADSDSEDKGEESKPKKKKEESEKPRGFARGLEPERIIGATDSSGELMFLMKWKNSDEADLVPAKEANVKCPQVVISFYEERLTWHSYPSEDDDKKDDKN
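HP1-beta protein (50 nM final) preincubated 30 min at room temperature with biotinylated H3(1-18)K9me3 peptide (50 nM) in PBS pH 7.4, 0.01% Tween-20, then compound added for 30 min. AlphaScreen streptavidin donor/nickel chelate acceptor beads (10 ug/mL final), 30 min dark, luminescence read.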
Six1-Eya2 blk: inhibitors of human Six1/Eya2 interaction. Q15475+O00167. AlphaScreen GST-Six1/His-Eya2 binding, biochemical; active compounds read low. activity change, % (test concentration not listed). 0.56% of 360,000 active; in the data active means activity change below about -65%; inconclusive means mostly about -30% to -63%
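AlphaScreen luminescence read after one hour at 37 °C in darkness. Pin-transferred compounds met GST-Six1 and His-Eya2 protein (5X stock 250 nM/500 nM) plus glutathione donor and Ni-chelate acceptor beads (5X, 50 ug/mL).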
CtBP-E1A inh: inhibitors of CtBP/E1A interaction. AlphaScreen GST-E1A/His-CtBP binding, 1536-well; active compounds read low. activity change, % (no concentration beside the values). 0.49% of 340,000 active. AID 651724; in the data active means activity change below about -65%; inconclusive means mostly about -30% to -63%
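In 5 uL wells, 23 nL compound meets equimolar GST-E1A and His-CtBP (5X stock 125 nM each) for 2 h, 37 °C. Beads (5X, 50 ug/mL) then 1 h, 37 °C, dark.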
BAZ2B inh: BAZ2B (human) inhibition; 4.4% of 360,000 active; AlphaScreen BAZ2B-H3K14Ac peptide displacement; Q9UIF8; Potency, µM (highest dose often 114 µM), usual class: inhibitors; further: nearly all actives have a fitted effect of over 60% in size
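BAZ2B (50 nM) with biotin-H3(5-23)K14Ac peptide (50 nM) in PBS pH 7.4, 0.01% Tween-20, preformed 30 min, then compound 30 min at room temperature; top concentration 110uM. AlphaScreen streptavidin donor/nickel chelate acceptor beads (10 ug/mL final), 20 min dark, signal read.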
JMJD2A Tudor: JMJD2A Tudor domain (human) inhibition. O75164. AlphaScreen JMJD2A-Tudor / H3K4me3 peptide binding. Potency, µM (series often up to 114 µM), usual class: inhibitors. 4.4% of 390,000 active. AID 504339; further: nearly all actives have a fitted effect of over 50% in size
Each line names hits and unclear results; the compound was inactive in the other large screens. An excerpt weighted towards active compounds, which were near 10% of everything screened. Unless noted, the call rests on the fitted dose curve; in most records, active means well fitted inhibition curve with a large enough effect; inconclusive means small, poorly fitted or top-dose-only effect; inactive means no such curve, though single readings can be large or run the other way.

CSc1nsc(SCC(=O)Nc2ccc(NC(C)=O)cc2)n1	none
COc1cc(Cc2cc(OC)c(O)c(OC)c2)cc(OC)c1O	none (no result: G9a block, HP1b binding inh, BAZ2B inh, JMJD2A Tudor)
O=S(=O)(NCCc1cn(S(=O)(=O)c2ccccc2)c2ccccc12)c1ccccc1	JMJD2A Tudor 50µM (no result: G9a block, Six1-Eya2 blk, CtBP-E1A inh, BAZ2B inh)
CCOc1ccc(CNC(=O)c2ccc3nc(CC)c(CC)nc3c2)cc1	none (no result: Six1-Eya2 blk, CtBP-E1A inh)
Cc1cc(O)c(C(C[N+](=O)[O-])c2ccc(Cl)cc2Cl)c(=O)o1 (centres undefined)	G9a block 4.5µM, BAZ2B inh inconclusive
Cc1cccc(Nc2ccc([N+](=O)[O-])cc2C(=O)O)c1	G9a block 1.4µM, BAZ2B inh 50µM, JMJD2A Tudor inconclusive
O=[N+]([O-])c1ccccc1C1Nc2cccc3cccc(c23)N1	G9a block 2.82µM, HP1b binding inh inconclusive, BAZ2B inh 31.6µM, JMJD2A Tudor 39.8µM
COc1ccccc1CNC(=O)CS(=O)(=O)c1ccc(C)cc1	G9a block 79µM
O=C(CSc1nc(=O)[nH]c2c1CCC2)NCc1ccc(F)cc1	none (no result: Six1-Eya2 blk, CtBP-E1A inh)
CCOc1ccc(NC(=O)CSc2nc3c(c(=O)[nH]2)CCCC3)cc1	none (no result: Six1-Eya2 blk, CtBP-E1A inh)
CCN(C(=O)CSc1nnc(C)n1Cc1ccccc1)C1CCS(=O)(=O)C1 (centres undefined)	G9a block 25µM (no result: CtBP-E1A inh)
COc1ccccc1C1NC(=O)CS1 (centres undefined)	none (no result: BAZ2B inh)
Cc1ccc(C)c(NC(=O)CN(C)C(=O)CSCc2c(C)noc2C)c1	G9a block 32µM
CCc1ccc(NC2=CC(=O)CC(c3ccco3)C2)cc1 (centres undefined)	G9a block 50.1µM, BAZ2B inh inconclusive, JMJD2A Tudor inconclusive
COC(=O)C1=C(C)N(c2ccc(F)cc2)C(=O)C1	G9a block 44.7µM
CCCCC(=O)NC(c1ccc(OC)cc1)c1ccc2cccnc2c1O (centres undefined)	none (no result: G9a block, HP1b binding inh, BAZ2B inh, JMJD2A Tudor)
COc1cc(/C=C/C(=O)Nc2ccc(OC)c(S(=O)(=O)N3CCOCC3)c2)ccc1OC(F)F	none (no result: G9a block, BAZ2B inh)
CCOC(=O)N1CCc2c(sc(NCc3cc(OC)c(OC)cc3OC)c2C(=O)Nc2ccc(OCC)cc2)C1	G9a block 3.2µM, HP1b binding inh inconclusive, BAZ2B inh inconclusive, JMJD2A Tudor 11µM (no result: Six1-Eya2 blk, CtBP-E1A inh)
COc1ccc(/C(O)=C2/C(=O)C(=O)N(CC3CCCO3)C2c2cccc(O)c2)cc1 (centres undefined)	G9a block inconclusive, JMJD2A Tudor 50µM
Oc1ccccc1C=NN1CCCCCC1	HP1b binding inh inconclusive, Six1-Eya2 blk inconclusive, JMJD2A Tudor 44.7µM (no result: G9a block, BAZ2B inh)
COc1ccccc1N1CCN(C(=O)c2ccc(C(C)(C)C)cc2)CC1	JMJD2A Tudor 3.2µM
COc1ccc(C2c3c(n(C)c4ccccc34)C(=O)N2CC(=O)Nc2c(C)cc(C)cc2C)cc1 (centres undefined)	G9a block inconclusive (no result: Six1-Eya2 blk, CtBP-E1A inh)
Cc1nc(N)sc1-c1csc(Nc2cc(N(C)C)ccc2Cl)n1	Six1-Eya2 blk -73, CtBP-E1A inh inconclusive (no result: G9a block, HP1b binding inh, BAZ2B inh, JMJD2A Tudor)
Cc1c(P(=S)(c2ccccc2)c2ccccc2)c2ccccc2n1Cc1ccccc1	none (no result: G9a block, HP1b binding inh, Six1-Eya2 blk, CtBP-E1A inh, BAZ2B inh)
CC(NC(=O)C1CCN(S(=O)(=O)c2ccc3nc4c(c(C(=O)O)c3c2)CCCC4)CC1)c1ccccc1 (centres undefined)	G9a block 40µM
Cc1ccc(C)c(NC(=O)Cn2c(SCC(=O)NCc3ccccc3)nc3ccccc32)c1	none (no result: Six1-Eya2 blk, CtBP-E1A inh)
CCOc1ccc(OCC)c(NC(=O)CN2CCN(c3cccc(C)c3)C(C)C2)c1 (centres undefined)	G9a block inconclusive, HP1b binding inh 25.1µM, BAZ2B inh 50.1µM, JMJD2A Tudor 1.12µM
COc1ccc(C2/C(=C(/O)c3ccc4c(c3)CC(C)O4)C(=O)C(=O)N2CCCN2CCOCC2)cc1OC (centres undefined)	G9a block inconclusive
CCOC(=O)c1[nH]c2ccccc2c1NC(=O)CC	none
CC1CN(C(=O)COC(=O)CSc2ccc(C(N)=O)cc2[N+](=O)[O-])CC(C)O1 (centres undefined)	none
COc1cc(/C=N/NC(=O)CN(Cc2ccccc2)S(=O)(=O)c2ccc3c(c2)OCCO3)ccc1O	Six1-Eya2 blk -82, JMJD2A Tudor inconclusive
O=C(NC1CCCCC1)/C(=C/c1ccc(Cl)cc1)NC(=O)c1ccccc1	none (no result: Six1-Eya2 blk, CtBP-E1A inh)
O=C(Nc1ccc(Br)cc1F)N1CCC(CN2CCCC2)CC1	none (no result: Six1-Eya2 blk, CtBP-E1A inh)
O=C(/C=C/c1ccc[nH]1)c1ccc(F)cc1	none
COc1cc(CN2CCCCCC2)cc(Br)c1O	G9a block inconclusive, HP1b binding inh inconclusive, BAZ2B inh 71µM, JMJD2A Tudor 22µM
S=c1[nH]nc(-c2ccco2)n1C1CCCCC1	G9a block 2µM, HP1b binding inh inconclusive, JMJD2A Tudor 3.2µM
O=C(CSc1nnc2scc(-c3ccc(Cl)cc3)n12)Nc1ccc(F)cc1	none (no result: Six1-Eya2 blk, CtBP-E1A inh)
CN(Cc1ccccc1)C(=O)C1CCN(S(=O)(=O)c2ccc3nc4c(c(C(=O)O)c3c2)CCCC4)CC1	G9a block inconclusive, Six1-Eya2 blk inconclusive, BAZ2B inh 50µM (no result: CtBP-E1A inh)
COc1cc(OC)c(NC(=O)N2CCC(CN3CCCC3)CC2)cc1Cl	none (no result: Six1-Eya2 blk, CtBP-E1A inh)
O=C(Nc1ccc(N2CCCCC2)cc1)c1ccc(F)cc1F	none (no result: G9a block)
COCCn1c(=NC(=O)c2ccc3c(c2)OCCO3)sc2cc(C(=O)OC)ccc21	none (no result: Six1-Eya2 blk, CtBP-E1A inh)
CN(C)C(=S)Nc1ccc2c(c1)OCO2	G9a block 8.9µM
CCCCCC(=O)NC(=S)Nc1ccc(N2CCOCC2)cc1	G9a block 3.5µM, BAZ2B inh inconclusive (no result: CtBP-E1A inh)
COc1ccccc1N1CCN(C(=O)c2ccccc2SCC(=O)NCc2ccco2)CC1	G9a block 50µM
O=C1CN(c2nc(-c3ccccc3)c3cc(Cl)ccc3n2)c2ccccc2N1	G9a block 50.1µM
CC(C)C(O)(C#CCN1CCCC1)c1ccccc1 (centres undefined)	G9a block 25µM, BAZ2B inh inconclusive
CCOC(=O)c1cccc(NC(=O)CCc2c(C)nc3c4cccnc4nn3c2C)c1	none (no result: Six1-Eya2 blk, CtBP-E1A inh)
CC(=O)C1=C(O)C(=O)N(c2ccc(Br)cn2)C1c1ccccc1F (centres undefined)	G9a block inconclusive
Cc1cc(=O)[nH]c2nnc(SCCC(C)C)n12	none (no result: Six1-Eya2 blk, CtBP-E1A inh)
COc1ccc(CCNc2nc(-c3sc(N)nc3C)cs2)cc1OC	G9a block inconclusive, HP1b binding inh inconclusive, Six1-Eya2 blk inconclusive, BAZ2B inh 50µM, JMJD2A Tudor 56µM
COc1ccc(CCNCc2csc3nc4ccccc4n23)cc1OC	G9a block 50µM, BAZ2B inh inconclusive, JMJD2A Tudor 89µM
CC(/C=C1\SC(=S)N(CC(=O)N2CCN(c3ccccc3)CC2)C1=O)=C\c1ccccc1	none
O=C(Oc1ccccc1O)c1cccc2ccccc12	G9a block 45µM (no result: HP1b binding inh, Six1-Eya2 blk, CtBP-E1A inh, JMJD2A Tudor)
